Compound activity (PubChem)
Hits are enriched below; roughly 1.1% of the tested compounds scored in any of these assays.
Y pestis TopoI = Yersinia pestis topoisomerase I inhibitors, primary screen, biochemical, cleavage product accumulation, plate reader, single point; DNA topoisomerase I (Yersinia pestis CO92); Y. pestis Topo-I cleavage product accumulation; activity, % at 10 µM; hit rate 0.064% among 360,000; AID 504884, 2011; in the data active = activity above about 50%, passing the limit was not always enough
BJeLR viability = MLPCN primary cell-based screen for lethality selective to Ras in HRASV12 cells; BJeLR (HRASV12) viability, CellTiter-Glo ATP luminescence, 48 h; inhibition, % (no concentration beside the values); hit rate 0.17% among 300,000; AID 1554, 2009; in the data active = inhibition above about 50%
MazF activator = activators of E. coli MazEF toxin-antitoxin RNase, primary screen, biochemical, fluorescence, uHTS; hit rate 0.32% among 350,000; AID 504720, 2011; FAM/BHQ RNA-DNA oligo cleavage fluorescence, 5 h; activation, % at 20 µM; Endoribonuclease toxin MazF (Escherichia coli (strain K12)), P0AE70; in the data active = activation above about 50%
Target sequence (P0AE70 whole entry, looked up): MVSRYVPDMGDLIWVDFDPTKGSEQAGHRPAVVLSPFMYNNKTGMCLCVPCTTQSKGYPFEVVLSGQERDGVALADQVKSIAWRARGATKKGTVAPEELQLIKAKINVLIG
PfHsp40 rescue = rescue of yeast from PfHsp40 toxicity, primary screen, S. cerevisiae, ATP luminescence. S. cerevisiae expressing PfHsp40, growth rescue. growth rescue, % at 12.5 µM. hit rate 0.68% among 340,000; in the data active = growth rescue above about 28%, passing the limit was not always enough;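 also: yeast W303a lacking pdr1 and pdr3 grown in galactose medium; growth measured after three days at 30 °C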
3CLpro inhibitor = SARS-CoV 3CLpro protease inhibitors, primary screen, biochemical, quenched FRET. hit rate 0.14% among 290,000. Replicase polyprotein 1ab (Severe acute respiratory syndrome coronavirus), P0C6X7. inhibition, % at 6 µM. recombinant SARS-CoV 3CLpro, quenched FRET peptide cleavage; in the data active = inhibition above about 12%
BioA inh = M. tuberculosis BioA enzyme inhibitors, primary screen, biochemical, plate reader, single point, HTS; 7,8-diaminopelargonic acid synthase BioA (Mycobacterium tuberculosis); purified M. tuberculosis BioA enzyme; inhibition, % at 9.99 µM; hit rate 0.096% among 360,000; AID 602481, 2012; in the data active = inhibition above about 40%
* hit, by the source's call; ? = inconclusive; nt = not tested or not shown.

SMILES	Y pestis TopoI	BJeLR viability	MazF activator	PfHsp40 rescue	3CLpro inhibitor	BioA inh
Cc1[nH]n(-c2cccc3ccccc23)c(=O)c1/C=N/NC(=O)c1cccc([N+](=O)[O-])c1	-5	6	-3	83*	5	-1
CCCC(=O)Nc1ccc2c(c1)C(=O)N(C)[C@@H]1CC[C@@H](CC(=O)NCc3ccccc3F)O[C@@H]1CO2	nt	nt	nt	nt	nt	0
CCNC(=O)C[C@H]1CC[C@@H]2[C@H](COc3ccc(NC(=O)C4CCCCC4)cc3C(=O)N2C)O1	nt	nt	nt	nt	nt	-1
Cc1[nH]c(N=Nc2ccccc2)nc1N=Nc1ccccc1	-16	5	19	80*	4	nt
Cc1nc2ccccc2nc1N1CCCCC1	2	nt	-8	0	-6	-1
COCc1c(C(C)C)nc(C(C)C)c(/C=C/[C@@H](O)C[C@@H](O)CC(=O)O)c1-c1ccc(F)cc1	nt	72*	nt	nt	nt	nt
COC(=O)CSc1nc2ccc(C)cc2cc1C#N	-2	-3	901*	2	3	nt
COc1ccc(CN2C[C@@H](C)[C@H](OC)CN(C)C(=O)c3cc(NC(=O)c4nc5ccccc5s4)ccc3OC[C@H]2C)cc1	nt	nt	nt	nt	nt	0
CCn1c(/C=C/c2c(C)[nH]c3ccccc23)nc2ccccc2c1=O	-2	29	106*	1	6	0
Cn1cnc([N+](=O)[O-])c1S(=O)(=O)Oc1ccc(Cl)cc1	6	nt	4	233*	nt	-3
CC(=O)Nc1cccc(NC(=O)CSc2ccc(-c3ccccn3)nn2)c1	2	-19	2	438*	-4	nt
COc1ccc(-c2cc(-c3c(O)c(OC)c4occc4c3OC)[nH]n2)cc1OC	-13	5	3	31*	6	1
CN1CCN(C(=O)C[C@H]2C[C@@H]3c4cc(NC(=O)c5cccnc5)ccc4O[C@@H]3[C@H](CO)O2)CC1	nt	nt	nt	nt	nt	3
Cc1ccc(C(=O)O)cc1NC(=S)NC(=O)Cc1ccccc1	1	21	-9	-1	8	-2
Cc1cccc(C(=O)NNC(=S)NC(=O)c2ccccc2)c1	4	0	-13	127*	nt	0
C[C@@H]1CN([C@H](C)CO)S(=O)(=O)c2ccc(C#C[C@@H](C)O)cc2O[C@@H]1CN(C)Cc1ccccc1	nt	nt	nt	nt	nt	-1
Cc1c(NC(=O)COC(=O)CSc2ccc(C(N)=O)cc2[N+](=O)[O-])c(=O)n(-c2ccccc2)n1C	9	-5	8	-1	5	2
O=C(c1ccc(O)c(Br)c1)c1cc(Br)ccc1O	1	nt	-5	8	nt	1
COc1ccc(C2CC(c3ccccc3)=NN2C(=O)COC(=O)c2cccc(S(=O)(=O)N(C)C)c2)cc1 (stereo not drawn)	31	7	-21	-2	4	nt
Cc1cc(C)c2c(=O)n(CC(=O)Nc3ccc(Cl)cc3)sc2n1	3	-2	-16	?	2	nt
O=C(/C=C/c1ccccc1)NC(=S)Nc1ccccc1	2	1	-1	102*	1	-2
CC(=O)c1cccc(NC(=O)CSc2ccc(-c3ccccn3)nn2)c1	10	-12	-3	-1	-1	7
O=C1C=CC(=O)N1c1ccc(Sc2ccc([N+](=O)[O-])cc2)cc1	nt	64*	nt	nt	6	nt
COc1cccc(-c2ccc3c(c2)O[C@@H](CN(C)C(=O)C2CCC2)[C@H](C)CN([C@@H](C)CO)S3(=O)=O)c1	nt	nt	nt	nt	nt	-2
CC(=O)Nc1cc(Cl)c(N=Cc2ccc(O)cc2O)cc1Cl	-9	8	106*	2	1	-3
CCCN(C)C[C@H]1Oc2cc(C#Cc3ccccc3)ccc2S(=O)(=O)N([C@H](C)CO)C[C@@H]1C	nt	nt	nt	nt	nt	0
O=C1N=C(N2CCOCC2)S/C1=C/c1ccc(-c2ccccc2Cl)o1	8	-5	107*	0	-6	-3
